Active and inactive are the calls of the source. Entries that show only a call come without a potency. The call rests on the fitted dose curve; in most records, active means well fitted activation curve with a large enough effect; inconclusive means small, poorly fitted or top-dose-only effect; inactive means flat fitted curve, though single readings scatter.

One test in a line: Confirmation and Secondary Assay for Modulators of Hemoglobin Beta Chain Splicing at IVS2 654 locus (AID 910).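 Further: HeLa cells stably carrying EGFP split by mutant beta-globin IVS2-654 intron.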 The settings on record: HeLa EGFP-654 splicing reporter, GFP fluorescence, 48 h; series mostly up to 46.1 µM. The procedure, abridged:
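HeLa cells stably expressing EGFP interrupted by β-globin IVS2-654 intron, seeded overnight in Opti-MEM/2% FCS, then treated 2 days at 37 °C. Restored splicing read as total peak GFP intensity per well by laser scanning cytometry (488 nm excitation, 500–520 nm emission); 500 nM antisense PNA as control.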
As to `CC(C)(C#N)O[C@H]1OC(CO)C(O)C(O)C1O` (some centres undefined), the Potency result was “inactive”.

Consider `CC1CC2CC(=O)C3CCCN4CCCC2[C@]34C1` (some centres undefined), for which the Potency result is “inactive”.

Regarding `CC1CC[C@]2(NC1)OC1CC3C4CC=C5CC(O)CC[C@@]5(C)C4CC[C@]3(C)C1C2C` (some centres undefined), the Potency result was “inactive”.

Consider `CNC(=O)Oc1cccc2c1OC(C)(C)C2`, for which the Potency entry was “inactive”. Still for that read-out and setting: as for `NC(CO)Cc1ccccc1` (centres undefined), the entry is “inactive”; as for `O=C(O)c1nn(Cc2ccc(Cl)c(Cl)c2)c2ccccc12`, “inactive”.

Regarding `CNc1ccccc1C(=O)O`, the Potency result was “inactive”. Still for that read-out and setting: the same measure for `CC(N)C(O)c1ccc(O)c(O)c1` (centres undefined): “inactive”; for `C[C@@]12CC(c3ccoc3)OC(=O)C1CC[C@@]1(C)C2C2C=C[C@@]1(O)C(=O)O2` (some centres undefined): “inactive”; for `CC(=O)OC1C(=O)[C@]2(C)C(O)CC3OC[C@]3(OC(C)=O)C2[C@@H](OC(=O)c2ccccc2)[C@]2(O)CC(O)C(C)=C1C2(C)C` (some centres undefined): “inactive”. The same measure, in the same setting: as for `Cc1c(O)c(O)cc2c1CC=C1[C@]3(C)CC[C@]4(C)CC[C@@](C)(C(=O)O)CC4[C@]3(C)CC[C@]12C` (some centres undefined), the entry is “inactive”; as for `N#C/C(=C\c1cccc(O)c1)C(=O)O`, “inactive”; as for `CC(=O)C1CCC2C3CCC4CC(O)CCC4(C)C3CC(O)C12C` (centres undefined), “inactive”. The same measure, in the same setting: the same measure for `COc1cc2c(cc1OC)[C@@H]1C(=O)c3ccc(O)c(CC=C(C)C)c3OC1CO2` (some centres undefined): “inactive”; for `C[C@@]12CCC3C(CC[C@@H]4CC(O)CC[C@@]34C)C1CCC2O` (some centres undefined): “inactive”; for `CCC(C)C(=O)OC1C(O)C2C(CN3CC(C)CCC3[C@]2(C)O)C2C[C@]34O[C@@]5(O)C(OC(=O)C(C)(O)C(C)O)CCC3(C)C5C(OC(C)=O)C(OC(C)=O)C4[C@@]21O` (some centres undefined): “inactive”.

In the case of `N#CC(O[C@@H]1OC(COC2OC(CO)C(O)C(O)[C@@H]2O)C(O)C(O)C1O)c1ccccc1` (some centres undefined), the Potency entry is “inactive”. On to `CCN1C[C@@]2(OC(=O)c3ccccc3NC(C)=O)CCC(OC)[C@@]34C5CC6C(OC)C[C@@](O)(C(CC23)[C@@H]14)C5(O)C6OC` (some centres undefined), for which the Potency entry was “inactive”. Regarding `CCOC(=O)C1C(C=C(C)C)C1(C)C` (centres undefined), the Potency entry is “inactive”. Still for that read-out and setting: as for `FC(F)(F)c1cccc(N2CCNCC2)c1`, the entry is “inactive”; as for `CC(N)[C@@H](O)c1ccccc1` (some centres undefined), “inactive”.

On to `CC1C(=O)OC2C(O)C34C5OC(=O)[C@@]3(OC3OC(=O)[C@H](O)[C@]34C(C(C)(C)C)C5O)[C@]12O` (some centres undefined), for which the Potency entry was “inactive”. On the same count and under the same terms, as for `CC(=O)OC1CC[C@]2(C)C(CCC3C2CC[C@]2(C)C(C4=CC(=O)OC4)C(OC(C)=O)CC32O)C1` (some centres undefined), the entry is “inactive”; as for `C[C@]12CCC3C(C=CC4=CC(=O)CC[C@]43C)C1CC[C@]2(O)CCC(=O)O` (some centres undefined), “inactive”. The same measure, in the same setting: the same measure for `CC1C(=O)OC2CCN3CC=C(COC(=O)[C@](C)(O)[C@]1(C)O)C23` (some centres undefined): “inactive”. On the same count and under the same terms, as for `C/C=C(/C)C(=O)OC1CC[C@]2(C)C3CCC4[C@]5(O)CC(O)[C@]6(O)C(CN7CC(C)CCC7[C@]6(C)O)[C@]5(O)C[C@@]42O[C@]13O` (some centres undefined), the entry is “inactive”; as for `CC1O[C@@H](OC2CC[C@@]3(C=O)C4CC[C@]5(C)C(C6=CC(=O)OC6)CC[C@@]5(O)C4CC[C@]3(O)C2)C(O)C(O)C1O` (some centres undefined), “inactive”; as for `COc1ccc(/C=C/c2cc(O)cc(O)c2)cc1`, “inactive”. As for `CNC(Cc1c[nH]c2ccccc12)C(=O)O` (centres undefined), the Potency result is “inactive”. Same read-out and setting: the same measure for `COC1C(O)C(C)O[C@H](OC2CC[C@@]3(C=O)C4CC[C@]5(C)C(C6=CC(=O)OC6)CC[C@@]5(O)C4CC[C@@H]3C2)C1O` (some centres undefined): “inactive”; for `O=C(NC(=O)c1ccccc1Cl)Nc1ccc(OC(F)(F)F)cc1`: “inactive”; for `CC(=O)OC1CC(OC(C)=O)[C@]2(C)C(CC(OC(C)=O)[C@]3(C)C2CC[C@@]2(C)C(c4ccoc4)C[C@H]4O[C@]432)C1(C)C` (some centres undefined): “inactive”.

As for `CCC(N)C(O)c1ccc(O)c(O)c1` (centres undefined), the Potency entry is “inactive”.

As to `CC(=O)C1CC[C@H]2C3CC[C@@H]4CC(O)CC[C@@]4(C)C3CC[C@]12C` (some centres undefined), the Potency result is “inactive”. On the same count and under the same terms, the same measure for `O=C(O)CCC1NCC2CC1CN1CCCCC21` (centres undefined): “inactive”; for `CC1(C)N([O-])[N+](=O)C1(C)Br` (centres undefined): “inactive”. On the same count and under the same terms, the same measure for `COc1cc2c3cc1Oc1c(OC)c(OC)cc4c1C(Cc1cccc(c1)Oc1ccc(c(O)c1)CC3N(C)CC2)N(C)CC4` (centres undefined): “inactive”; for `COC[C@]12CN(C=O)C3C4C(OC)C1[C@@]3(C1CC3(O)C(OC)C(O)C4(OC(C)=O)C1C3OC(=O)c1ccccc1)[C@@H](OC)CC2O` (some centres undefined): “inactive”; for `COc1cc2c(c(OC)c1OC)-c1ccc(O)c(=O)cc1C(NC(C)=O)CC2` (centres undefined): “inactive”. `CN1C2CC3CC1C(O3)C2O` (centres undefined): the Potency entry was “inactive”.

A short description of another test: Confirmation and Secondary Assay for Modulators of Hemoglobin Beta Chain Splicing at IVS2 705 locus (AID 930).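 Further: HeLa cells stably expressing the EGFP-705 splicing reporter; GFP fluorescence per well restored by corrected splicing of the IVS2-705 intron in EGFP.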 The settings on record: HeLa EGFP-705 splicing reporter, GFP fluorescence, 48 h; series mostly up to 46.1 µM. The method in brief:
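Stable HeLa line with EGFP disrupted by mutant beta-globin intron 2 (705). Overnight attachment, then 2 days of compound at 37C, 5% CO2. Signal: peak GFP intensity summed over objects 5-250 µm.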
For the compound `CC1CC2CC(=O)C3CCCN4CCCC2[C@]34C1` (some centres undefined), the Potency entry is “inactive”. On the same count and under the same terms, as for `CC1CC[C@]2(NC1)OC1CC3C4CC=C5CC(O)CC[C@@]5(C)C4CC[C@]3(C)C1C2C` (some centres undefined), the entry is “inactive”; as for `CNC(=O)Oc1cccc2c1OC(C)(C)C2`, “inactive”; as for `NC(CO)Cc1ccccc1` (centres undefined), “inactive”. Still for that read-out and setting: the same measure for `CNc1ccccc1C(=O)O`: “inactive”; for `CC(N)C(O)c1ccc(O)c(O)c1` (centres undefined): “inactive”; for `C[C@@]12CC(c3ccoc3)OC(=O)C1CC[C@@]1(C)C2C2C=C[C@@]1(O)C(=O)O2` (some centres undefined): “inactive”. Same read-out and setting: the same measure for `CC(=O)OC1C(=O)[C@]2(C)C(O)CC3OC[C@]3(OC(C)=O)C2[C@@H](OC(=O)c2ccccc2)[C@]2(O)CC(O)C(C)=C1C2(C)C` (some centres undefined): “inactive”; for `Cc1c(O)c(O)cc2c1CC=C1[C@]3(C)CC[C@]4(C)CC[C@@](C)(C(=O)O)CC4[C@]3(C)CC[C@]12C` (some centres undefined): “inactive”.

Regarding `N#C/C(=C\c1cccc(O)c1)C(=O)O`, the Potency entry is “inactive”.

Regarding `CC(=O)C1CCC2C3CCC4CC(O)CCC4(C)C3CC(O)C12C` (centres undefined), the Potency entry is “inactive”. In the case of `COc1cc2c(cc1OC)[C@@H]1C(=O)c3ccc(O)c(CC=C(C)C)c3OC1CO2` (some centres undefined), the Potency result was “inactive”. On to `C[C@@]12CCC3C(CC[C@@H]4CC(O)CC[C@@]34C)C1CCC2O` (some centres undefined), for which the Potency result was “inactive”. On the same count and under the same terms, the same measure for `CCC(C)C(=O)OC1C(O)C2C(CN3CC(C)CCC3[C@]2(C)O)C2C[C@]34O[C@@]5(O)C(OC(=O)C(C)(O)C(C)O)CCC3(C)C5C(OC(C)=O)C(OC(C)=O)C4[C@@]21O` (some centres undefined): “inactive”. On the same count and under the same terms, the same measure for `N#CC(O[C@@H]1OC(COC2OC(CO)C(O)C(O)[C@@H]2O)C(O)C(O)C1O)c1ccccc1` (some centres undefined): “inactive”.

Consider `CCN1C[C@@]2(OC(=O)c3ccccc3NC(C)=O)CCC(OC)[C@@]34C5CC6C(OC)C[C@@](O)(C(CC23)[C@@H]14)C5(O)C6OC` (some centres undefined), for which the Potency result is “inactive”. Turning to `FC(F)(F)c1cccc(N2CCNCC2)c1`, the Potency entry was “inactive”. Same read-out and setting: as for `CC(N)[C@@H](O)c1ccccc1` (some centres undefined), the entry is “inactive”.

In the case of `CC1C(=O)OC2C(O)C34C5OC(=O)[C@@]3(OC3OC(=O)[C@H](O)[C@]34C(C(C)(C)C)C5O)[C@]12O` (some centres undefined), the Potency entry was “inactive”. Still for that read-out and setting: the same measure for `CC(=O)OC1CC[C@]2(C)C(CCC3C2CC[C@]2(C)C(C4=CC(=O)OC4)C(OC(C)=O)CC32O)C1` (some centres undefined): “inactive”; for `C[C@]12CCC3C(C=CC4=CC(=O)CC[C@]43C)C1CC[C@]2(O)CCC(=O)O` (some centres undefined): “inactive”; for `CC1C(=O)OC2CCN3CC=C(COC(=O)[C@](C)(O)[C@]1(C)O)C23` (some centres undefined): “inactive”. Turning to `C/C=C(/C)C(=O)OC1CC[C@]2(C)C3CCC4[C@]5(O)CC(O)[C@]6(O)C(CN7CC(C)CCC7[C@]6(C)O)[C@]5(O)C[C@@]42O[C@]13O` (some centres undefined), the Potency result was “inactive”. Still for that read-out and setting: the same measure for `CC1O[C@@H](OC2CC[C@@]3(C=O)C4CC[C@]5(C)C(C6=CC(=O)OC6)CC[C@@]5(O)C4CC[C@]3(O)C2)C(O)C(O)C1O` (some centres undefined): “inactive”; for `O=C(NC(=O)c1ccccc1Cl)Nc1ccc(OC(F)(F)F)cc1`: “inactive”; for `CC(=O)OC1CC(OC(C)=O)[C@]2(C)C(CC(OC(C)=O)[C@]3(C)C2CC[C@@]2(C)C(c4ccoc4)C[C@H]4O[C@]432)C1(C)C` (some centres undefined): “inactive”.

For the compound `CCC(N)C(O)c1ccc(O)c(O)c1` (centres undefined), the Potency result was “inactive”. Still for that read-out and setting: the same measure for `CC(=O)C1CC[C@H]2C3CC[C@@H]4CC(O)CC[C@@]4(C)C3CC[C@]12C` (some centres undefined): “inactive”; for `O=C(O)CCC1NCC2CC1CN1CCCCC21` (centres undefined): “inactive”; for `CC1(C)N([O-])[N+](=O)C1(C)Br` (centres undefined): “inactive”.

For `COc1cc2c3cc1Oc1c(OC)c(OC)cc4c1C(Cc1cccc(c1)Oc1ccc(c(O)c1)CC3N(C)CC2)N(C)CC4` (centres undefined), the Potency entry is “inactive”. Same read-out and setting: as for `COC[C@]12CN(C=O)C3C4C(OC)C1[C@@]3(C1CC3(O)C(OC)C(O)C4(OC(C)=O)C1C3OC(=O)c1ccccc1)[C@@H](OC)CC2O` (some centres undefined), the entry is “inactive”; as for `COc1cc2c(c(OC)c1OC)-c1ccc(O)c(=O)cc1C(NC(C)=O)CC2` (centres undefined), “inactive”; as for `CN1C2CC3CC1C(O3)C2O` (centres undefined), “inactive”.

For the origin of these results see PubChem BioAssay (NCATS).
